Assays:
[1] = biological target: Protein kinase C gamma type (Homo sapiens) (UniProt P05129); settings: at 1 µM;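 note: each value is an averaged percent inhibition of the enzyme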
[2] = biological target: T1, Protein kinase C iota type (Homo sapiens) (UniProt P41743); settings: at 0.1 µM
T1 sequence (whole entry): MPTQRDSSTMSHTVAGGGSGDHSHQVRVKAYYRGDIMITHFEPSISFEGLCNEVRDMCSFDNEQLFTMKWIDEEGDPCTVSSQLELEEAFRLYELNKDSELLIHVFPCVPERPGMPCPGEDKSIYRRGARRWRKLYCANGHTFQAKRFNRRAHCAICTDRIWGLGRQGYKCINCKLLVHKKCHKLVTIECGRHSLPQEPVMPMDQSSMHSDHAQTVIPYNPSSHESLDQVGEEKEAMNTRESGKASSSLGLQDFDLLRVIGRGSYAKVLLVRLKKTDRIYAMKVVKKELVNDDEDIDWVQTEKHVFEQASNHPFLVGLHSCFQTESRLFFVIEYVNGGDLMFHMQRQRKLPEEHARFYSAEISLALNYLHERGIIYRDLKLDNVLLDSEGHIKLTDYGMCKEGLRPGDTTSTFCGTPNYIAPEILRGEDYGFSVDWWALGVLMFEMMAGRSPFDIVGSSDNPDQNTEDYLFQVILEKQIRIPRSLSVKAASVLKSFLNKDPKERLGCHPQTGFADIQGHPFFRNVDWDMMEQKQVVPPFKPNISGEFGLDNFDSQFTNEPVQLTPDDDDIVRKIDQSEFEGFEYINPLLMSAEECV

[3] = biological target: T1, Protein kinase C iota type (Homo sapiens); settings: at 1 µM
[4] = biological target: Protein kinase C theta type (Homo sapiens) (UniProt Q04759); settings: at 0.1 µM
[5] = biological target: Protein kinase C theta type (Homo sapiens) (UniProt Q04759); settings: at 1 µM
[6] = biological target: Protein kinase C beta type (Homo sapiens) (UniProt P05771); settings: at 0.1 µM
[7] = biological target: Protein kinase C beta type (Homo sapiens) (UniProt P05771); settings: at 1 µM
[8] = biological target: T2, Serine/threonine-protein kinase D1 (Homo sapiens) (UniProt Q15139); settings: at 0.1 µM
T2 sequence (whole entry): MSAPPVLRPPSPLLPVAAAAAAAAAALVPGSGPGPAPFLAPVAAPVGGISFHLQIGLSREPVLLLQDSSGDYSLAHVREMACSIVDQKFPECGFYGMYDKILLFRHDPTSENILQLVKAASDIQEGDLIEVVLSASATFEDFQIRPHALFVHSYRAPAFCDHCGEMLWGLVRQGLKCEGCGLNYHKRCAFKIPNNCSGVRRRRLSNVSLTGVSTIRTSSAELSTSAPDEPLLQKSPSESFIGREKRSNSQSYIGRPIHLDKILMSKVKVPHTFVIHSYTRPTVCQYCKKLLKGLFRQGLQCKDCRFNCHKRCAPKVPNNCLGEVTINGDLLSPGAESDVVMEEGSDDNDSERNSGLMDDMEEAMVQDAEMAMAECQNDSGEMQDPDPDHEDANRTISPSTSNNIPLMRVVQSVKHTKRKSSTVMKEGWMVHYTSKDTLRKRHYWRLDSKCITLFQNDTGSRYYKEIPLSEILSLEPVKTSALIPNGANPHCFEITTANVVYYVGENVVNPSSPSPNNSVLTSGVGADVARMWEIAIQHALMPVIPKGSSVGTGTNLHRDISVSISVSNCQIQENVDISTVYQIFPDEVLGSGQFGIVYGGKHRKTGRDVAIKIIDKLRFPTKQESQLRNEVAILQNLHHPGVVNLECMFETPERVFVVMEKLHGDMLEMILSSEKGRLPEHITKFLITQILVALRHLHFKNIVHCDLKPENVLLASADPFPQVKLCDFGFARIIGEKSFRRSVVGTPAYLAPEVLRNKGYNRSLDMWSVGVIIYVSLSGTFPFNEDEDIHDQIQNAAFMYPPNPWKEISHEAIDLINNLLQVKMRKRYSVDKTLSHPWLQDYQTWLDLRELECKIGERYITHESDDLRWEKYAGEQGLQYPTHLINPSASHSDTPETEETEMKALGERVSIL

[9] = biological target: T2, Serine/threonine-protein kinase D1 (Homo sapiens); settings: at 1 µM
[10] = biological target: T3, Serine/threonine-protein kinase D2 (Homo sapiens) (UniProt Q9BZL6); settings: at 0.1 µM
T3 sequence (whole entry): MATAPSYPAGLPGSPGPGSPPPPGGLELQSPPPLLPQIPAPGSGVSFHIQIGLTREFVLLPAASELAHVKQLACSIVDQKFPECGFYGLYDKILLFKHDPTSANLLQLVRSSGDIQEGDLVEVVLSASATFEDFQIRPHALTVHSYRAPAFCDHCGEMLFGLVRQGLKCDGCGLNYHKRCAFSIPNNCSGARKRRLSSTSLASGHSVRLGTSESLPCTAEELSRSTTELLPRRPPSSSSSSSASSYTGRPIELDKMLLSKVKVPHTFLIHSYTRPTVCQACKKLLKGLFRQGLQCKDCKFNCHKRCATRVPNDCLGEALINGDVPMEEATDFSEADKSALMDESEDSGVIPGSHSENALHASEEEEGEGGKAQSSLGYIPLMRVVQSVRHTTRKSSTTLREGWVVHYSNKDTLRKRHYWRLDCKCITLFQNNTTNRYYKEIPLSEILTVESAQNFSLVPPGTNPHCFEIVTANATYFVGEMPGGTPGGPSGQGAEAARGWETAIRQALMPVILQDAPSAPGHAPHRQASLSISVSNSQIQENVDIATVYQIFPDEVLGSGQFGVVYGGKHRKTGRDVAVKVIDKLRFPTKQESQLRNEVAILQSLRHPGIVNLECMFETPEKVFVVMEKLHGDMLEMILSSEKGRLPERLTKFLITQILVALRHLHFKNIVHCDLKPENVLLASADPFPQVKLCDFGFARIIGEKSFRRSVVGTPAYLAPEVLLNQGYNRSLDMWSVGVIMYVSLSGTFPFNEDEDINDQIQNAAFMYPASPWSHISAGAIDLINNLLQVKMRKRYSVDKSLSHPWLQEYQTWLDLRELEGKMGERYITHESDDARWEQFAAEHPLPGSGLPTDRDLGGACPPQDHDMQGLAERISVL

[11] = biological target: T3, Serine/threonine-protein kinase D2 (Homo sapiens); settings: at 1 µM
[12] = biological target: T4, Serine/threonine-protein kinase D3 (Homo sapiens) (UniProt O94806); settings: at 0.1 µM
T4 sequence (whole entry): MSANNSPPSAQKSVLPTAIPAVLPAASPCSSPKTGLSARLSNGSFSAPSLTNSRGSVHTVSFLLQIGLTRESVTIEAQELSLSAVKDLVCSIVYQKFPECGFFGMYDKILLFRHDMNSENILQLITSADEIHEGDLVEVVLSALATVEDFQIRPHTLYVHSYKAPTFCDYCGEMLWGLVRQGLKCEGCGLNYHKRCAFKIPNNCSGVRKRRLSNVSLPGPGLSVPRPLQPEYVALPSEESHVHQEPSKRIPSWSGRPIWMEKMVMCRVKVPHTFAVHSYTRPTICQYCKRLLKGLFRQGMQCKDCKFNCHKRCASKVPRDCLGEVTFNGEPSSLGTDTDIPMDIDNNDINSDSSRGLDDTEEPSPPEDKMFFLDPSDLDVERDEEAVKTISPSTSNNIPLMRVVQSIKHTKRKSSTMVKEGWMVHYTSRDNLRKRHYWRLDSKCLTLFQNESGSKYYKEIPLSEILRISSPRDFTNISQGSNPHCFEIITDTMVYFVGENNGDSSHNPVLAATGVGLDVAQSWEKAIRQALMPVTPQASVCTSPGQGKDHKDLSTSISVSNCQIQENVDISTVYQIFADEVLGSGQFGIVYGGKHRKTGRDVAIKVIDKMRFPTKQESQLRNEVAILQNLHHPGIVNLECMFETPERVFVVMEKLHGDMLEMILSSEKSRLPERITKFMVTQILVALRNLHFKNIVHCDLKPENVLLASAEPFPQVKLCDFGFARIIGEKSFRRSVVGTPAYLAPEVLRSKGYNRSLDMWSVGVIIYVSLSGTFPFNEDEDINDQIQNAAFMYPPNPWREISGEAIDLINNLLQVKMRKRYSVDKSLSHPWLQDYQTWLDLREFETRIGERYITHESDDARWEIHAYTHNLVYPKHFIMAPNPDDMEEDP

[13] = biological target: T4, Serine/threonine-protein kinase D3 (Homo sapiens); settings: at 1 µM
[14] = biological target: T5, cGMP-dependent protein kinase 1 (Homo sapiens) (UniProt Q13976); settings: at 0.1 µM
T5 sequence (whole entry): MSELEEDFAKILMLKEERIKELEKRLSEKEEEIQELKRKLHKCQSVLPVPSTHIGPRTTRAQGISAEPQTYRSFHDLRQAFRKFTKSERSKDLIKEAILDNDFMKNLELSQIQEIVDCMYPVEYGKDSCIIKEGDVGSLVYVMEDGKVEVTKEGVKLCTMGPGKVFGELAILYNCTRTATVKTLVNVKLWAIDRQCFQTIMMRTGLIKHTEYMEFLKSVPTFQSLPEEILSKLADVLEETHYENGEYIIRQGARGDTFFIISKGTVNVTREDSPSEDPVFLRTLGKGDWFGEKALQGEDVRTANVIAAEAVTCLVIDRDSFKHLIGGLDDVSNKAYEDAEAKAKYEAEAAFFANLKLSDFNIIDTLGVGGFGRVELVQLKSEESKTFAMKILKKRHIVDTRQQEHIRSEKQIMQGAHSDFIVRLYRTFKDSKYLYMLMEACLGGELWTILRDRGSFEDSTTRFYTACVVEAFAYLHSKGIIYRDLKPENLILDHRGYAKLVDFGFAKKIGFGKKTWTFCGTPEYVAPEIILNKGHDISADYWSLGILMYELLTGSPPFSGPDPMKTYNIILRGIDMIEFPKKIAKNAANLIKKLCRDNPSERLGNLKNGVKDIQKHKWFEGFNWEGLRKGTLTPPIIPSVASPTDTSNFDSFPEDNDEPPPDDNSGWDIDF

[15] = biological target: T5, cGMP-dependent protein kinase 1 (Homo sapiens); settings: at 1 µM
[16] = biological target: T6, cGMP-dependent protein kinase 2 (Homo sapiens) (UniProt Q13237); settings: at 0.1 µM
T6 sequence (whole entry): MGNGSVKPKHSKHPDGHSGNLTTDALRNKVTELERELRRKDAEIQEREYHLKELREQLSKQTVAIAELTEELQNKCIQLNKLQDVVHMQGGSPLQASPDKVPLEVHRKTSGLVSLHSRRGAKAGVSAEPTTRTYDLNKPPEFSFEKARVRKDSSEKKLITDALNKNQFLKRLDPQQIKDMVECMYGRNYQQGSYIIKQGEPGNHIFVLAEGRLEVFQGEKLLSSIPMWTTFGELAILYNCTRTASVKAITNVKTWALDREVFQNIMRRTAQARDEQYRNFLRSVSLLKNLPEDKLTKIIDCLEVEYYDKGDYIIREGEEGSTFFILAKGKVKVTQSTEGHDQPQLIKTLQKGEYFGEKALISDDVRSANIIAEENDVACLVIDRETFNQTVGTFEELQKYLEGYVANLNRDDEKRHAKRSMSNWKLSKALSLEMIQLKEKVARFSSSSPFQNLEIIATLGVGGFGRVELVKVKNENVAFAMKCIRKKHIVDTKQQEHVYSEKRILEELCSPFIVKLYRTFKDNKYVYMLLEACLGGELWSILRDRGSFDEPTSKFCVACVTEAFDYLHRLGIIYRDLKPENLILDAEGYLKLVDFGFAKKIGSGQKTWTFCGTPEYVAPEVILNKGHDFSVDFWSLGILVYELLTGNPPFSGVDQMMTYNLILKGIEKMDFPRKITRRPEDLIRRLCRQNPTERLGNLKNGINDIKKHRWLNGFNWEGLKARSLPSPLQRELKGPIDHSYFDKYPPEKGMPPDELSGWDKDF

[17] = biological target: T6, cGMP-dependent protein kinase 2 (Homo sapiens); settings: at 1 µM
[18] = biological target: T7, cAMP-dependent protein kinase catalytic subunit PRKX (Homo sapiens) (UniProt P51817); settings: at 0.1 µM
T7 sequence (whole entry): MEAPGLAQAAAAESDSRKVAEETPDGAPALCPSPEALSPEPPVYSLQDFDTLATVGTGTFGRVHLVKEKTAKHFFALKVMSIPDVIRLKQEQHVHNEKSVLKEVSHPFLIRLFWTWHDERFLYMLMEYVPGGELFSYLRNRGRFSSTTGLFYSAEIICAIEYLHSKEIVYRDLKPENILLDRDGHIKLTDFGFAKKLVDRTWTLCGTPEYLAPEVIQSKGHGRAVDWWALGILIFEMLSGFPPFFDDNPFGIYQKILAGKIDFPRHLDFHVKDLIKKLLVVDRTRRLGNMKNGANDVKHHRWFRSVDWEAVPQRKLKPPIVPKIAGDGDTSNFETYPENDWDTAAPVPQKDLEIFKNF

[19] = biological target: T7, cAMP-dependent protein kinase catalytic subunit PRKX (Homo sapiens); settings: at 1 µM
[20] = biological target: Rho-associated protein kinase 1 (Homo sapiens) (UniProt Q13464); settings: at 0.1 µM;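 note: values are mean percent inhibition of ROCK1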
Rho-associated protein kinase 1 (Homo sapiens), sequence (Q13464 2-1354 limits assumed): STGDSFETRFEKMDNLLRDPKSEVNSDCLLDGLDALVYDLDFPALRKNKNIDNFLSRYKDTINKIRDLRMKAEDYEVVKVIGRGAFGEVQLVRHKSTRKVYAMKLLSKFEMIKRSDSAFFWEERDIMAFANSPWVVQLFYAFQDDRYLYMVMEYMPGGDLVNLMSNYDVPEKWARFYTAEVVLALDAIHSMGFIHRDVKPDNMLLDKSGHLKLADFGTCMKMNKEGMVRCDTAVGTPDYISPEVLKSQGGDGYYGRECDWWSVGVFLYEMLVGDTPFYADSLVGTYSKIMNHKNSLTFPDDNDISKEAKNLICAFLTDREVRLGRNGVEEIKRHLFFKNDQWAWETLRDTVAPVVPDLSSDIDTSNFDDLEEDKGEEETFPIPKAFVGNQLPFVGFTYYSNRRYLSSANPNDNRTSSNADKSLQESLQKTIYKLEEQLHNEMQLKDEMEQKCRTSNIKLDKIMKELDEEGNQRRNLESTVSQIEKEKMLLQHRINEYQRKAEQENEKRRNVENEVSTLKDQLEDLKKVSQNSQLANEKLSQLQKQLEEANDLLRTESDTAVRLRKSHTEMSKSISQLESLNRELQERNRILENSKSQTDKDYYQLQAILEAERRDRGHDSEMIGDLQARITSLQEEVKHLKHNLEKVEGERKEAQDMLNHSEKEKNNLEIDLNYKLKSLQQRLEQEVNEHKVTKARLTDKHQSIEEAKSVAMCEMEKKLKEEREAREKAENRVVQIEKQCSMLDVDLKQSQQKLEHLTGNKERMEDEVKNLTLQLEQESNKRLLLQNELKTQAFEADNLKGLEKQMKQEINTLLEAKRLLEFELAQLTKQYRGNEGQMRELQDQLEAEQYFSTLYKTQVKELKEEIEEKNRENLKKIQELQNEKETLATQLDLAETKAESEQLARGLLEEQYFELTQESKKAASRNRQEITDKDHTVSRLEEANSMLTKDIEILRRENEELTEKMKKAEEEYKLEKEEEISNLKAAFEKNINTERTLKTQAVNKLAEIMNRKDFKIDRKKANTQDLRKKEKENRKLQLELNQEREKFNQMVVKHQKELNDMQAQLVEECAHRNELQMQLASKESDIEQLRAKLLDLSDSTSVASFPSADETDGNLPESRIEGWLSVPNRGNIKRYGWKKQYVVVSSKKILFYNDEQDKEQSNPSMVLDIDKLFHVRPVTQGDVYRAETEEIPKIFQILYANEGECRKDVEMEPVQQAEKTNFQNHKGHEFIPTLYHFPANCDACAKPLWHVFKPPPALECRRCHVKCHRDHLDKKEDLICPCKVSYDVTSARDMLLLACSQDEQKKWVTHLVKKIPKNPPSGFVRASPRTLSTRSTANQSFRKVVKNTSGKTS

Protein kinase C theta type (Homo sapiens), sequence (Q04759 whole entry, looked up): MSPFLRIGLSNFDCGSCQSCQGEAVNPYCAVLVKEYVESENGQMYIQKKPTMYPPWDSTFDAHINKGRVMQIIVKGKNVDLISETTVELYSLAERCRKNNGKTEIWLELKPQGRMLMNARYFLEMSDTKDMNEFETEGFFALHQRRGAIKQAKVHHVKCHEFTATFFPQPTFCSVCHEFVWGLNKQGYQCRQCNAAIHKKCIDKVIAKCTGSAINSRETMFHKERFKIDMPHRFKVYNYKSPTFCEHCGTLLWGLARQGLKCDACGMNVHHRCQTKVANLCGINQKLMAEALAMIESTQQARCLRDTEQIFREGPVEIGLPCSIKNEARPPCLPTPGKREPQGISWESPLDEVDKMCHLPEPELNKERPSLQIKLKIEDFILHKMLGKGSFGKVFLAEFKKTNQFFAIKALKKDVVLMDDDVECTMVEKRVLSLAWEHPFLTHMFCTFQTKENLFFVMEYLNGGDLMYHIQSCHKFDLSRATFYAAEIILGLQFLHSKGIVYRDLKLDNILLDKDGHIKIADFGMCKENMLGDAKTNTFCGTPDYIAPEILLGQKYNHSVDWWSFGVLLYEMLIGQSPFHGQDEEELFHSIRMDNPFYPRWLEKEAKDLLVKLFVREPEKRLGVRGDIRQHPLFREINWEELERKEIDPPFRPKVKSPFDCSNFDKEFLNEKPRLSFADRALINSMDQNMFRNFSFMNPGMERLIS
Protein kinase C beta type (Homo sapiens), sequence (P05771 2-671 limits assumed): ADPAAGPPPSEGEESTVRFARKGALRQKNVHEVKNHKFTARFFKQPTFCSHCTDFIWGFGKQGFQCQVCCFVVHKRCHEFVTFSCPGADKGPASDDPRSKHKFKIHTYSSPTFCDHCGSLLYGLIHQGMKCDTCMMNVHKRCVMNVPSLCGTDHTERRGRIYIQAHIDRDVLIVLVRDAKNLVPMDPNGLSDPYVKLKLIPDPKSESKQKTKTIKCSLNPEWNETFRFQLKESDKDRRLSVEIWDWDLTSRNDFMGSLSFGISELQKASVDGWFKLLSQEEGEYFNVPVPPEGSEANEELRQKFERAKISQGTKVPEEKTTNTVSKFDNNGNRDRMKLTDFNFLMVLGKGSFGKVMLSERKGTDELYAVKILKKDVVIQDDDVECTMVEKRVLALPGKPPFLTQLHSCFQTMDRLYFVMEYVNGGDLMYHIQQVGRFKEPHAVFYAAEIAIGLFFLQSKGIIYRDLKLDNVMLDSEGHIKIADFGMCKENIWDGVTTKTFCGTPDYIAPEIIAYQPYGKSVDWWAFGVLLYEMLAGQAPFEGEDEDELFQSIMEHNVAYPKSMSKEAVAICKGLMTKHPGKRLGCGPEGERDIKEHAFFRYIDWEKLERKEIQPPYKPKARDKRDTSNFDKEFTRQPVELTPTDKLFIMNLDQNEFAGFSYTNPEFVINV

| SMILES | inhibition [1] [%] | inhibition [2] [%] | inhibition [3] [%] | inhibition [4] [%] | inhibition [5] [%] | inhibition [6] [%] | inhibition [7] [%] | inhibition [8] [%] | inhibition [9] [%] | inhibition [10] [%] | inhibition [11] [%] | inhibition [12] [%] | inhibition [13] [%] | inhibition [14] [%] | inhibition [15] [%] | inhibition [16] [%] | inhibition [17] [%] | inhibition [18] [%] | inhibition [19] [%] | inhibition [20] [%] |
| --- | --- | --- | --- | --- | --- | --- | --- | --- | --- | --- | --- | --- | --- | --- | --- | --- | --- | --- | --- | --- |
| COc1cccc(-n2nc(C)c3c(N/N=C(\C)c4ccncc4)ncnc32)c1 | -0.03 | -1.18 | -0.8 | -0.03 | -0.11 | 0.75 | 0.46 | 0.01 | 0.3 | 0.82 | -1.17 | -0.64 | 0.59 | 0.03 | 0.55 | 0.35 | -0.19 | -0.2 | -1.17 | -1.53 |
| O=C(Nc1ccc(Oc2ccc3[nH]c(NC(=O)c4ccco4)nc3c2)cc1)Nc1cc(C(F)(F)F)ccc1F | 2.22 | 0.86 | -0.83 | -0.73 | 1.78 | 0.05 | 1.61 | -3.35 | -2.46 | -3.46 | -1.48 | -3.15 | -1.16 | 1.18 | 4.28 | 1.74 | 4.38 | 4 | 4.61 | 3.36 |
| CCn1c(-c2nonc2N)nc2ccc(F)cc21 | 5.71 | 2.23 | 1.51 | 4.58 | 6.97 | 1.15 | 4.26 | 4.58 | 6.64 | 5.68 | 5.33 | 6.8 | 6.49 | 3.97 | 14.5 | 8.14 | 41.4 | 3.36 | 6.51 | 2.21 |
| Cc1ccc2c(-c3ccnc(Nc4ccc5c(c4)OCCO5)n3)c(-c3ccc(C(F)(F)F)cc3)nn2n1 | 3.76 | 0.29 | 1.15 | 1.61 | 2.73 | 0.24 | 2.06 | 1.11 | 3.32 | 2.13 | 2.37 | 1.2 | 2.26 | 3.03 | 3.63 | 2.95 | 2.42 | 6.47 | 6.18 | 0.76 |
